Laboratory results taken from PubChem BioAssay (EPA / NIEHS).
More than one record can exist for a structure, and the calls need not agree. Calls of active or inactive are those of the source. Rule for the calls: active = hit-call score of the fitted dose curve at least 0.9, where 1 is the maximum; inactive = score below 0.9.

Read-out: Interleukin-8 (IL8), CXCL8 (gene 3576)
Experiment: BSK_3C_IL8: BioMAP Diversity Plus: 3C Assay for Interleukin-8 (IL8) Biomarker Activity (AID 2283020)
Conditions: primary human endothelial cells (HUVEC); actives raise or lower the signal
Protocol: BSK_3C is a cell-based, multiplexed-readout assay that uses umbilical vein endothelium, a human vascular primary cell, with measurements taken at 24 hours after chemical dosing in a 96-well plate.BSK_3C_IL8 is an assay component measured in the BSK_3C assay. It measures IL-8 antibody related to regulation of gene expression using ELISA technology.Data from the assay component BSK_3C_IL8 was analyzed into 1 assay endpoint. This assay endpoint, BSK_3C_IL8, was analyzed with bidirectional fitting relative to DMSO as the negative control and baseline of activity. Using a type of binding reporter, gain or loss-of-signal activity can be used to understand changes in the signaling as they relate to the gene CXCL8. Furthermore, this assay endpoint can be referred to as a primary readout, because this assay has produced multiple assay endpoints where this one serves a signaling function. To generalize the intended target to other relatable targets, this assay endpoint is annotated to the cytokine intended target family, where the subfamily is interleukins.
The levels of cell surface (or secreted, indicated by the prefix "s") biomarker endpoints were measured by ELISA. Overt cytotoxicity to cells in confluent adherent cultures (all systems other than the BT system) was assessed by measuring total protein levels using sulforhodamine B (SRB) staining in parallel cultures at the time of biomarker measurements, indicated as SRB endpoints. For proliferation assays for adherent cell types, individual cell types are cultured at sub-confluence and relative cell numbers quantified by SRB staining at time points optimized for each system (48 h: 3C and CASM3C systems; 72 h: BT and HDF3CGF systems; 96 h: SAg system). SRB was performed by staining cells with 0.1% SRB after fixation with 10% TCA and reading wells at 560 nm.Viability and proliferation of PBMC (T cells) was quantified by Alamar Blue reduction for the SAg and BT systems. For PBMC viability (referred to as PBMC Cytotoxicity within the assay endpoint names), cells were plated (75,000/well in a 96-well plate) and then chemical samples added for 1 h before addition of activators, SEB and TSST-1 (20 ng/mL final concentration each). Cells were incubated for 90 h. Then, Alamar Blue (20 uL/well) (Invitrogen, Cat DAL1100) was added for 6 h, and the plates were read with a fluorescence microplate reader at 546/580 nm (excitation/emission). For PBMC proliferation, cells were plated and activated as above but incubated for only 16 h prior to addition of Alamar Blue. Plates were read after 6 h.

Compound	AC50	outcome
O=[N+]([O-])c1ccc(Oc2ccc(Cl)cc2Cl)cc1	20 µM (active)	–
Oc1ccccc1Cl	–	inactive
CCOC(=O)[C@]1(c2ccccc2)Oc2ccccc2[C@@H]1N	20 µM (active)	–
CCNS(=O)(=O)C(F)(F)C(F)(F)C(F)(F)C(F)(F)C(F)(F)C(F)(F)C(F)(F)C(F)(F)F	26 µM (active)	inactive
C1=Cc2cccc3cccc1c23	–	inactive
CN(C)[C@@H]1C(=O)C(C(N)=O)=C(O)[C@@]2(O)C(=O)C3=C(O)c4c(O)cccc4[C@@](C)(O)[C@H]3C[C@@H]12	–	inactive
COC(=O)c1ccccc1N	–	inactive
Cc1ccc([N+](=O)[O-])cc1	–	inactive
c1ccc2c(c1)-c1cccc3cccc-2c13	–	inactive
C[C@]12C=CC3=C4CCC(=O)C=C4CC[C@H]3[C@@H]1CC[C@@H]2O	–	inactive
O=[N+]([O-])C(Br)(CO)CO	35.8 µM (active)	–
O=Cc1ccco1	–	inactive
CCC(C)c1ccc(O)cc1 (stereo not given)	–	inactive
O=P(OCCCl)(OCCCl)OCCCl	–	inactive
[Cl-].[Cl-].[Hg+2]	31.1 µM (active)	–
CN(C)c1ccccc1	–	inactive
c1ccc(NNc2ccccc2)cc1	–	inactive
Clc1ccc(C(c2ccc(Cl)cc2)C(Cl)Cl)cc1	15 µM (active)	–
CCC[CH2][Sn]([Cl])([CH2]CCC)[CH2]CCC	0.155 µM (active)	–
CCC12COCN1COC2	–	inactive

Compound	AC50	outcome
ClC1=C(Cl)C2(Cl)C3C(Cl)C=CC3C1(Cl)C2(Cl)Cl (stereo not given)	32.7 µM (active)	–
O=C(Oc1ccc(Br)cc1)N1CCN2CCC1CC2	–	inactive
Clc1ccc(Cl)c(Cl)c1	–	inactive
CN(C)c1ccc(C(=O)c2ccc(N(C)C)cc2)cc1	2.55 µM (active)	–
CO[C@@H]1[C@H](OC(=O)NC(=O)CCl)CC[C@]2(CO2)[C@H]1[C@@]1(C)O[C@@H]1CC=C(C)C	–	inactive
N#CC(Br)Br	–	inactive
CCOc1cccc(C2(N3CCN(c4ccccc4)CC3)CCC(C)CC2)c1 (stereo not given)	–	inactive
Nc1cc(Cl)cc(C(=O)O)c1Cl	–	inactive
Nc1ccc(Cc2ccc(N)cc2)cc1	–	inactive
CC(C)(OOC(C)(C)c1ccccc1)c1ccccc1	29.8 µM (active)	–
COP(=S)(OC)SCN1C(=O)c2ccccc2C1=O	–	inactive
CCCCOC(=O)c1ccccc1C(=O)OCc1ccccc1	–	inactive
C[N+](C)(C)CC1CO1 (stereo not given)	–	inactive
OCCOCCO	–	inactive
Nc1ccc([N+](=O)[O-])cc1	–	inactive
CCCCCCCCn1sccc1=O	12.4 µM (active)	–
CCCCC(CC)COC(=O)c1ccc(C(=O)OCC(CC)CCCC)c(C(=O)OCC(CC)CCCC)c1 (stereo not given)	–	inactive
Oc1ccc2ccc3cccc4ccc1c2c34	32.8 µM (active)	–
CCCSC(=O)N(CCC)CCC	–	inactive
